TGFb inhibitor – TGF-b pathway inhibition | HepG2 CAGA-GFP TGF-b/SMAD3 reporter, GFP fluorescence, 18 h; TGF-beta stimulated, 500 pg/mL final | actives 1.2% (n = 410,000) | Potency, µM (titrated, usually from 46.1 µM), without a hit: at the highest dose activity, negative = inhibition, most hits filed as inhibitors; further: on the % scale 0 is the no-effect control and ±100 the full control effect; nearly all actives have a fitted effect of over 65% in size
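HEPG2 CAGA-GFP, 1000 cells/well; 2 h settle, 37 C; cpd via pin tool; TGF-b 500 pg/mL final; 18 h, 37 C; GFP imaging ex488/em500-530; %Activity normalised to -TGF-b and +DMSO controls; CRC fit, curve class.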
HT1080NT lethal – kills 2HG-producing HT-1080-NT fibrosarcoma cells; HT-1080-NT fibrosarcoma viability, CellTiter-Glo ATP luminescence, 48 h; Potency, µM (top dose mostly 46.1 µM), for inactives: at the highest dose activity, negative = less viability, hits mostly cytotoxic; actives 1.6% (n = 360,000);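 further: NT is the 2HG producing partner of a matched IDH1 knockdown line; 0% = DMSO-treated cells and -100% = media-only wells without cells; nearly all actives have a fitted effect of over 55% in size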
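Read-out is CellTiter-Glo luminescence after 10 minutes at room temperature, following 48 hours' compound treatment of HT-1080-NT cells (750 cells/well, RPMI, 5% FBS, 37 degrees C).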
KB-3-1 cytotox – KB-3-1 parental cell cytotoxicity; AID 1347075; Potency, µM (series often up to 46.1 µM), usual class: cytotoxic; actives 1.4% (n = 400,000); KB-3-1 viability, CellTiter-Glo ATP luminescence, 72 h; further: on the % scale 0 is the no-effect control and ±100 the full control effect; nearly all actives have a fitted effect of over 60% in size
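Cytotoxicity measured as CellTiter-Glo luminescence after 72 h at 37 C. Compound titrations were pinned onto drug-naive KB-3-1 parental adenocarcinoma cells grown in DMEM with 10% FBS, and normalized data fitted to concentration-response curves.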
KB-V1 MDR tox – kills drug-selected multidrug resistant KB-V1 cells | KB-V1 MDR cells viability, CellTiter-Glo, 72 h | Potency, µM (series often up to 46.1 µM), actives largely listed as cytotoxic | actives 3.4% (n = 400,000) | AID 1347076; further: on the % scale 0 is the no-effect control and ±100 the full control effect; nearly all actives have a fitted effect of over 60% in size
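Cytotoxicity via CellTiter-Glo luminescence after 72 h compound exposure at 37 degrees C. Cells: drug-selected KB-V1 line, DMEM phenol-red free plus 10% FBS. Compounds tested at multiple concentrations; normalized data fitted to concentration-effect curves.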
HT1080 IDH1KD tx – HT-1080 IDH1 knockdown cell toxicity (counter line). HT-1080 IDH1 knockdown viability, ATP luminescence, 48 h. Potency, µM (highest dose often 46.1 µM), without a hit: top-dose activity, negative = toxicity, actives largely listed as cytotoxic. actives 2% (n = 360,000). AID 686971;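 further: 0% = DMSO wells and -100% = cell-free medium wells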
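After a 2 h attachment period, IDH1KD HT-1080 cells took pin-transferred compound for 48 h at 37 °C; ATP-based luminescence after 10 min room-temperature reagent incubation reported viability.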
HepG2 viability – HepG2 cytotoxicity, counter-screen for TGF-b inhibitors. HepG2 CAGA-GFP viability, ATP luminescence, 18 h. Potency, µM (top dose mostly 46.1 µM), for inactives: at the top dose activity change, negative = cytotoxicity, hits mostly cytotoxic. actives 0.76% (n = 410,000). AID 588856
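HepG2 CAGA-GFP cells (1000/well, DMEM with 1% FBS) received compound, then TGF-beta at 500 pg/mL final, and were incubated 18 hours at 37 degrees C. Viability was read by CellTiter-Glo luminescence. Media-only wells were set as complete cell-killing and DMSO as no toxicity.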
Numbers without * were called inactive; i = inactive; ? = inconclusive; nt = no result shown. The list is not random: actives were taken first. Their share in the collection is about 6.6%. The call rests on the fitted dose curve; in most records, active means well fitted curve in the direction sought with a large enough effect; inconclusive means small, poorly fitted or top-dose-only effect, or another doubt; inactive means no such curve, though single readings can be large; an effect the other way counts as inactive or inconclusive. Potency means the concentration at half of the fitted maximal effect.

SMILES	TGFb inhibitor	HT1080NT lethal	KB-3-1 cytotox	KB-V1 MDR tox	HT1080 IDH1KD tx	HepG2 viability
O=C(Nc1ccc2oc(-c3ccccc3)nc2c1)c1ccc2c(c1)OCCO2	-12.7%	?	?	8.2µM*	?	-34.8%
Cc1cccc(C)c1OCc1nc2c3cnn(-c4ccccc4Br)c3ncn2n1	nt	nt	nt	nt	nt	-24.1%
Cn1c(Cl)cnc1C1CC(=O)c2cc(Cl)ccc2O1 (configuration not stated)	?	?	?	?	9.2µM*	-57.0%
Cc1cccc(NC(=O)CSc2nc(C)cc(C)c2C(=O)Nc2ccc(Cl)cc2)c1	11.8%	nt	i	i	nt	0.5%
Cc1cccc(NC(=O)C2CCN(S(=O)(=O)c3cccs3)CC2)n1	29.0%	-15.4%	i	23.1µM*	-4.9%	-3.9%
O=C1C2C3C=CC(O3)C2C(=O)N1Nc1ccccc1 (configuration not stated)	18.0%	1.2%	i	i	-11.1%	-1.0%
Cn1c(=O)c([N+](=O)[O-])c(Cl)c2ccccc21	?	5.8µM*	?	i	5.8µM*	-64.4%
Cn1cnnc1SCC(=O)Nc1ccc2nc(SCc3ccccc3F)sc2c1	23.2%	8.2%	i	20.6µM*	1.5%	-13.5%
CCOC(=O)C1=C(C)C(c2ccccc2OC)NC(=O)N1 (configuration not stated)	-24.0%	-5.7%	i	i	4.8%	2.5%
O=S(=O)(c1ccc2ccccc2c1)N1CCN(c2nc(-c3ccccc3)nc3ccccc23)CC1	-4.4%	nt	?	i	nt	23.9%
CC(C)=CCc1c(O)cc2oc3c(CC=C(C)C)c(O)c(O)c(CC=C(C)C)c3c(=O)c2c1O	6.31µM*	?	?	?	?	8.91µM*
COc1ccc(C(=O)/C=C/c2ccc(O)cc2)c2c1CC(O)C(C)(C)O2 (configuration not stated)	-9.5%	-1.8%	?	?	-2.6%	-5.5%
Fc1ccc(-n2nnnc2-c2cnc(-c3cccs3)nc2C(F)(F)F)cc1	0.0%	-10.8%	?	23.1µM*	?	4.8%
COc1ccc(-c2ccc3[nH]c4c(c3c2)CCN2C[C@@H]([C@H](C)OC(=O)Nc3cc(Cl)cc(Cl)c3)[C@@H](N(C)C(=O)Nc3cc(Cl)cc(Cl)c3)C[C@@H]42)cc1	9.1%	-19.4%	i	?	-4.0%	-5.0%
Cc1nn(-c2ccccc2)c(C)c1-c1nnc(-c2c(C)nn(-c3ccccc3)c2C)o1	11.4%	-3.1%	i	9.2µM*	0.5%	6.9%
COc1cc(C(=O)NCC(c2cccs2)S(=O)(=O)c2ccc(F)cc2)cc(OC)c1OC (configuration not stated)	-2.4%	nt	i	i	nt	-18.8%
COc1cc2cnc(-c3ccccc3)c(-c3ccc(C(F)(F)F)cc3)c2cc1OC	11.2µM*	0.8%	?	i	6.7%	-34.7%
COc1ccc(CNC(=S)Nc2ccc3nc(N4CCOCC4)cc(C)c3c2)cc1	-10.9%	-3.6%	i	i	-10.7%	-19.1%
CCn1c(NCc2cc(Br)ccc2NS(=O)(=O)c2ccc(C)cc2)nc2ccccc21	?	-24.1%	?	18.4µM*	-21.9%	-21.6%
COc1ccc2c(CNCc3ccc(Cl)cc3)c(C(=O)O)n(Cc3ccccc3C)c2c1	5.8%	nt	nt	nt	nt	-26.3%
CC1(C)Cc2c(C#N)c(N3CCN(C(=O)c4ccco4)CC3)nc(-c3ccco3)c2CS1	-1.4%	4.3%	i	5.8µM*	5.8%	-24.1%
CCOc1ccc(/C=C/c2nc(C#N)c(NC3CCCCC3)o2)cc1	-19.6%	nt	nt	nt	nt	6.3%
Cc1ccc(CN2C(=O)CSCC2(C)C(=O)Nc2c(C)cccc2C)cc1 (configuration not stated)	nt	-3.1%	i	i	3.8%	nt
CCC(=O)Nc1ccc2nc(SCc3ccccc3)sc2c1	nt	nt	nt	nt	nt	-17.8%
COc1ccc(-c2nc3c(c(=O)n(C)c(=O)n3C)n2CC2CC(c3ccccc3)=NO2)cc1OC (configuration not stated)	6.0%	-6.0%	i	5.8µM*	-2.6%	-12.4%
SMILES	TGFb inhibitor	HT1080NT lethal	KB-3-1 cytotox	KB-V1 MDR tox	HT1080 IDH1KD tx	HepG2 viability
O=C(Nc1ccc(OC(F)(F)F)cc1)NC1COc2ccccc2C1 (configuration not stated)	-17.7%	nt	i	i	nt	-7.9%
COc1cc(OC)c(N(C)C(=O)c2nn(C)c3c2CSc2ccccc2-3)cc1Cl	?	nt	nt	nt	nt	-39.6%
CCOc1ccc(-c2nnc(SCC(=O)NCc3ccccc3)nc2-c2ccc(OCC)c(OC)c2)cc1OC	-4.8%	nt	i	i	nt	-35.4%
Cc1cccc(NC(=O)c2cc3c(=O)n4cccc(C)c4nc3s2)c1C	-13.2%	nt	?	?	nt	-41.1%
C=CCc1ccccc1OCc1nc2ccc(C)cc2[nH]1	?	nt	i	i	nt	-30.2%
CCOc1cc(/C=N/NC(=O)Cn2nc([N+](=O)[O-])cc2C)cc(Br)c1OCc1ccccc1F	21.7%	?	?	?	10µM*	0.6%
COc1cc(C(=O)Nc2cc(-c3ccccc3)[nH]n2)cc(OC)c1OC	13.7%	?	?	18.4µM*	?	0.1%
COc1cc2c(cc1OC)C(=O)C(Br)CC2 (configuration not stated)	?	?	?	i	?	15.8µM*
CC1(CCC(=O)O)C(=O)CCC2C1CCC1(C)C2CCC1(C)O (configuration not stated)	?	3.3%	i	?	2.3%	-0.6%
COc1ccccc1C(=O)Nc1ccc2c(c1)CCCN2C(=O)c1ccccc1	2.5%	18.4µM*	18.4µM*	?	14.6µM*	12.6µM*
O=C1CC(C(=O)N(c2cccc(F)c2)C(C(=O)NC2CCCC2)c2ccccn2)CS1 (configuration not stated)	30.8%	1.4%	i	i	-1.2%	5.7%
CC(C)NC(=O)c1ccc(Cn2c(=O)c3cccn3c3cccnc32)cc1	-19.0%	nt	nt	nt	nt	-3.6%
c1ccc2oc(C3=NNC(=NC4CC4)SC3)cc2c1	?	-2.2%	9.2µM*	i	-5.5%	-30.5%
Cc1ccc(S(=O)(=O)N2CCN(S(=O)(=O)N3CCC(C)CC3)CC2)cc1C	-2.7%	15.1%	i	i	16.0%	-3.9%
Cc1ccc(-n2nc(-c3ccccc3)cc2Nc2ccccc2N)cc1	6.8%	16.3%	i	i	16.2%	-8.0%
O=c1c2c(nc3c(-c4cccc5ccccc45)c[nH]n13)CCC2	-6.4%	-7.6%	i	i	-3.8%	-50.2%
CCc1cc(C(=O)Nc2ccccc2N2CCOCC2)sc1C	1.0%	7.2%	i	23.1µM*	9.4%	-13.7%
COc1ccc(NC(=O)c2cc3c([nH]c4ccccc43)c(C)n2)cc1	-8.9%	13.3%	i	i	0.9%	-8.0%
